For assay [1], the target named is T1, Aspartate--tRNA(Asp/Asn) ligase (Mycobacterium tuberculosis (strain ATCC 25618 / H37Rv)) (UniProt P9WFW3). Also: in the data most compounds retested in dose-response had high values.
T1 sequence (whole entry): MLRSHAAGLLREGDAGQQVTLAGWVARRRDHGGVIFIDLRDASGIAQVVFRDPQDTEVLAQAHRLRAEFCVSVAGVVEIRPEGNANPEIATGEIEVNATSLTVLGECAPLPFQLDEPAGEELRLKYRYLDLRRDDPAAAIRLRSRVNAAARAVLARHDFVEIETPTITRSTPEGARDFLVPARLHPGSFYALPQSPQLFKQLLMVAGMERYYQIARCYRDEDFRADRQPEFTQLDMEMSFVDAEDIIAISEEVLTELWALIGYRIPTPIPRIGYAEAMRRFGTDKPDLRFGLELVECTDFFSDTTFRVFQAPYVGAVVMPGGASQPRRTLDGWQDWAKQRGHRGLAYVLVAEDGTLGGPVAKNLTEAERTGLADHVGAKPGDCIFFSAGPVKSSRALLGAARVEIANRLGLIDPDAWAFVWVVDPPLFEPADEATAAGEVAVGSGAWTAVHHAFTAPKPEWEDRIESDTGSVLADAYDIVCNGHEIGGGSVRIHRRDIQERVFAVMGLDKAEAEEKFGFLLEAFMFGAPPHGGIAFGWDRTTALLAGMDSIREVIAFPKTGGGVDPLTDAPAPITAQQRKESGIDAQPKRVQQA
The assay is described as follows: Assay for Asp RNA synthetase-1 from Mycobacterium tuberculosis. The assay is classed as functional. Details: scale not given: direction of the effect not stated beside the values. The following applies: 30 µM.

Assay [2] concerns the target Shiga toxin 2 (Escherichia coli O157:H7) (UniProt P09385+P09386). The assay is described as follows: E. coli 0.157:H7 Shiga Toxin SOP - stx2 screening assay. The assay is classed as functional. More on the design: scale not given: direction of the effect not stated beside the values. To be noted: 30 µM.

Turning to `O=C1CC(c2ccc(C(=O)O)cc2)c2ncn(-c3ccccc3)c2N1` (configuration not stated), the Percent Effect in assay [1] is 19.5%; in assay [2], -25.4%.

Consider `O=C1NC(c2ccccc2)=N[C@@]12CC[C@@H]1CN(Cc3ccccc3)C[C@@H]12`, for which the Percent Effect was 0.728% in assay [1] and -14.6% in assay [2].

Consider `COc1ccc(CN2C[C@@H]3COC[C@]3(CN(C)C)C2)cc1`, for which the Percent Effect in assay [1] was determined as 2.52%; in assay [2], 3.85%.

In the case of `Cc1ccc(-c2noc(CN3CCOC(CN(C)C)C3)n2)cc1F` (configuration not stated), the Percent Effect was determined as 3.61% in assay [1] and 24.6% in assay [2].

With `Cc1nc(C)n(CC2CCCN(Cc3nnc(-c4ccco4)o3)C2)n1` (configuration not stated), the figures for the Percent Effect in assay [1] and in assay [2] were -2.25% and -19.8%, respectively.

As for `COc1cccc(CN(C)C(=O)CCC(=O)c2ccc(Cl)cc2)c1OC`, the values for the Percent Effect in assay [1] and in assay [2] were -1.19% and -1.09%, respectively.

With `CCC(=O)N(C)CC(=O)Nc1ccc(Br)cn1`, the figures for the Percent Effect in assay [1] and in assay [2] were -3.04% and -18.8%, respectively.

In the case of `CC(C)c1cc(NC(=O)CN2CCC(N3CCCCC3)CC2)on1`, the Percent Effect in assay [1] is 0.301%; in assay [2], -28.7%.

With `Cc1cnn(C2CCCN(C(=O)c3cc(C)sc3C)C2)c1` (configuration not stated), the Percent Effect is -4.82% in assay [1] and -24.8% in assay [2].

For `O=C(NCc1cnc2n1CCN(Cc1ccsc1)CC2)C1CCC1`, the Percent Effect in assay [1] was 3.57%; in assay [2] it was 4.16%.

As for `CC(C)N1CCOCC2(CN(Cc3ccco3)CCO2)C1` (configuration not stated), the values for the Percent Effect in assay [1] and in assay [2] were 1.82% and 5.04%, respectively.

As to `CN(Cc1ccccc1)CC(O)Cn1cnc2ccsc2c1=O` (configuration not stated), the Percent Effect in assay [1] was -1.75%; in assay [2] it was -2.3%.

`Cc1nc(-c2ccco2)ccc1C(=O)N1CCCC1Cn1cccn1` (configuration not stated): the figures for the Percent Effect in assay [1] and in assay [2] were 0.0146% and 15.5%, respectively.

With `COc1c(C2CCCN2C(=O)c2cc(Cl)c[nH]2)c(C)nn1C` (configuration not stated), the Percent Effect was 0.802% in assay [1] and -13% in assay [2].

Consider `CC(C)NC(=O)N1CCC2(C1)CN(c1ccsc1)C(=O)CN2C` (configuration not stated), for which the Percent Effect in assay [1] was 11.4%; in assay [2], -17.6%.

On to `Cc1cccc(-c2ccc3nc(C4CCN(CC5CC5)CC4)nn3c2)c1`, for which the Percent Effect is -1.89% in assay [1] and -31.4% in assay [2].

For `CN(C)C(=O)N1CCC2(CCCN(Cc3cnn(C)c3)C2)C1` (configuration not stated), the values for the Percent Effect in assay [1] and in assay [2] were -0.168% and 0.121%, respectively.

Consider `Cc1ccc(C(=O)N2CCO[C@H]3[C@@H](OCc4ccccn4)CC[C@@H]32)o1`, for which the results for the Percent Effect in assay [1] and in assay [2] were 6.63% and -6.16%, respectively.

Take `Cc1nnc(N2CC[C@H]3C[C@H](C(=O)N4CCOCC4)O[C@H]3C2)s1`: the Percent Effect in assay [1] is 3.25%; in assay [2], -4.69%.

Consider `O=C(NCc1cccc2cccnc12)N1CCC(n2cncn2)CC1`, for which the values for the Percent Effect in assay [1] and in assay [2] were -6.04% and 8.18%, respectively.

Regarding `Cc1nn(C)c(C)c1C1CCCN1C(=O)c1ccc(NC2CC2)nc1` (configuration not stated), the Percent Effect in assay [1] is 2.27%; in assay [2], -36.7%.

`CSCCC(=O)N1CCCC1c1ccsc1` (configuration not stated): the Percent Effect came out at 2.62% in assay [1] and 4.03% in assay [2].

For the molecule `Cc1cccc(-n2ncc(C(=O)N3CCn4c(C)nnc4C3)c2C)c1`, the Percent Effect in assay [1] was found to be 3.68%; in assay [2] it was 32.6%.

On to `Cn1nccc1CNC(=O)Nc1cc(C(F)(F)F)c[nH]c1=O`, for which the Percent Effect in assay [1] was found to be 0.5%; in assay [2], 21%.

`CCOc1ncccc1CNC(=O)Nc1ccc(N(C)C)nc1`: the Percent Effect is 3.77% in assay [1] and -48.5% in assay [2].

Consider `CC(=O)N1CCC2(CC1)CC(Oc1ccccc1)CO2` (configuration not stated), for which the figures for the Percent Effect in assay [1] and in assay [2] were -1.48% and -19.5%, respectively.

Take `O=C(CN1CCOC(Cn2cccn2)C1)NCCc1ccc(F)cc1` (configuration not stated): the Percent Effect was determined as 4.34% in assay [1] and 12% in assay [2].

For `Cc1cc(NC(=O)CCN(CC2CCOC2)C2CC2)no1` (configuration not stated), the Percent Effect was -6.8% in assay [1] and -16.3% in assay [2].

Take `COCCNC(=O)CCc1c(C)nn(-c2nc(C)c(C)c(=O)[nH]2)c1C`: the Percent Effect was -1.79% in assay [1] and -2.84% in assay [2].

Take `Cn1cccc1C(=O)N1CC[C@H]2C[C@@H](c3ccncn3)O[C@@H]2C1`: the Percent Effect in assay [1] is -6.89%; in assay [2], 7.29%.

Regarding `Cc1nc(CN(C)C(=O)Nc2cnn(CC3CCCO3)c2)cs1` (configuration not stated), the Percent Effect in assay [1] is 2.17%; in assay [2] it was -5.02%.

Regarding `CC(C)=CCN(C)C1CCCN(Cc2noc(C)n2)C1` (configuration not stated), the Percent Effect in assay [1] was determined as 3.23%; in assay [2] it was 25.2%.

Take `COc1ccc(-c2csc(N)c2C#N)cc1OC`: the Percent Effect is 3.46% in assay [1] and -24.5% in assay [2].

Regarding `Cc1cn2nc(N3CCCC3Cn3nc(C)cc3C)sc2n1` (configuration not stated), the Percent Effect in assay [1] was -7.52%; in assay [2], -1.2%.

As for `CC(=O)N(Cc1ncc(C)o1)C1CCN(Cc2cccc(C#N)c2)C1` (configuration not stated), the Percent Effect in assay [1] was found to be 0.127%; in assay [2], 9.86%.

In the case of `CNC(=O)N1C[C@H]2C[C@H](C(=O)Nc3ccccc3)[C@@H](C1)O2`, the Percent Effect in assay [1] stood at 2.94%; in assay [2] it was 6.82%.

`COCC1CN(Cc2ccc(OC)cc2)Cc2nn(C)cc21` (configuration not stated): the Percent Effect in assay [1] was 14.5%; in assay [2], -22.6%.

Turning to `CC(NC(=O)c1cc(Br)c2c(c1)OCCO2)C(N)=O` (configuration not stated), the Percent Effect in assay [1] was -2.13%; in assay [2], -4.92%.

Regarding `CCc1n[nH]c(C2CN(CCc3cccs3)CCO2)n1` (configuration not stated), the values for the Percent Effect in assay [1] and in assay [2] were -6.83% and -38.7%, respectively.

With `Cc1noc(C)c1C(=O)NCc1ccnc(OCC(F)(F)F)c1`, the Percent Effect is -0.189% in assay [1] and 10.8% in assay [2].

For `Cc1ccc(CCNC(=O)N2CCCC(Cc3nccn3C)C2)cn1` (configuration not stated), the results for the Percent Effect in assay [1] and in assay [2] were -1.82% and -13.3%, respectively.

Take `c1ccc(OCCCN2CCN(c3ccc4nncn4n3)CC2)cc1`: the Percent Effect was -0.637% in assay [1] and -81.9% in assay [2].

On to `Cc1ccc(C(=O)N2C[C@H]3CCC[C@@]3(COCc3cccnc3)C2)s1`, for which the values for the Percent Effect in assay [1] and in assay [2] were 6.3% and -7.06%, respectively.

For the molecule `CCCn1nc2c(cc1=O)CN(CC(=O)Nc1ccncc1)CC2`, the Percent Effect in assay [1] is 2.52%; in assay [2], -19.5%.

For the molecule `CCn1nc(C)c(CCNC(=O)C2CCCN(CC(N)=O)C2)c1C` (configuration not stated), the Percent Effect in assay [1] is -2.59%; in assay [2], 7.92%.

In the case of `CC(C)NC(=O)N1CC[C@@H]2CN(Cc3ccccc3)S(=O)(=O)[C@@H]2CC1`, the Percent Effect is -3.29% in assay [1] and -5.27% in assay [2].
